This is a sample that favours compounds with a hit; in the whole collection about 2.4% have one here.
Pol kappa inh: blocks human DNA polymerase kappa activity; Q9UBT6; purified Pol kappa, fluorescent DNA synthesis assay, 10 min; Potency, µM (series often up to 107 µM), for inactives: at the highest dose activity, negative = inhibition, actives largely listed as inhibitors; hit rate 0.53% among 400,000; AID 588579; also: % is scaled to controls: 0 for no effect and ±100 for the full control effect
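10 nM Pol kappa preincubated 15 min at room temperature with compounds, then reaction started with substrate at 50 nM final. Fluorescence read kinetically at 0 and 10 min; buffer-only wells served as negative control.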
POLH inh: blocks human DNA polymerase eta activity; recombinant Pol eta, fluorescent DNA replication assay; Potency, µM (highest dose often 114 µM), without a hit: top-dose activity change, negative = inhibition, usual class: inhibitors; hit rate 1.2% among 390,000; AID 588591; also: % is scaled to controls: 0 for no effect and ±100 for the full control effect
Target sequence (Q9Y253 whole entry, looked up): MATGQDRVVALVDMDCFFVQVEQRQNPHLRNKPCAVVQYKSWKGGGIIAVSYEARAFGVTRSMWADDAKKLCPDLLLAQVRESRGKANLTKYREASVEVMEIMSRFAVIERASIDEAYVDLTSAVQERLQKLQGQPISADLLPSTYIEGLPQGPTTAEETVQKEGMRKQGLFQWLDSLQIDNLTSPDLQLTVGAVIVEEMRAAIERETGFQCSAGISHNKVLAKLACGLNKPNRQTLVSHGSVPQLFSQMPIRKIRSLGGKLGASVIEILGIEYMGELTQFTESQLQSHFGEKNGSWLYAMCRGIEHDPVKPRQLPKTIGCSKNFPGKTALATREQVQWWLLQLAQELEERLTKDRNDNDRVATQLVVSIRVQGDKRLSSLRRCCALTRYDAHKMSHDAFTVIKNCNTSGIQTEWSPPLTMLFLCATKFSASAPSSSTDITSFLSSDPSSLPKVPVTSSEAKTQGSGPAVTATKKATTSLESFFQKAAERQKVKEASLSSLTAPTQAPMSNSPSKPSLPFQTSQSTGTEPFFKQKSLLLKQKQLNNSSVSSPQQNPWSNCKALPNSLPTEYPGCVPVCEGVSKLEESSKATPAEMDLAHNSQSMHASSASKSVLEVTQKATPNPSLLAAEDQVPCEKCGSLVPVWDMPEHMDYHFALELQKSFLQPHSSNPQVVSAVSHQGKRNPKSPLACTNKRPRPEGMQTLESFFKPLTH
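Pol eta (10 nM) was preincubated with compounds for 15 min at room temperature, after which fluorescent replication substrate (50 nM final) was added to start the reaction. Fluorescence was read kinetically at 0 and 10 min.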
Pol iota inh: inhibitors of human DNA polymerase iota | Q9UNA4 | Pol iota fluorescent replication assay, 10 min | Potency, µM (series often up to 115 µM), inactives show top-dose activity, negative = inhibition, actives largely listed as inhibitors | hit rate 1% among 390,000
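Fluorescent replication assay read twice, at 0 min and 10 min after adding 50 nM (final) substrate. Enzyme (10 nM) and compounds were first incubated 15 min at room temperature; enzyme-free buffer wells were negative controls.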
APE1 inh: APE1 (human) endonuclease inhibition. Potency, µM (top dose mostly 65.8 µM), without a hit: top-dose activity change, negative = inhibition, hits mostly inhibitors. recombinant APE1, TAMRA/BHQ-2 abasic DNA cleavage fluorescence. AID 2517. P27695. hit rate 0.35% among 350,000;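 also: plate controls were vehicle for no effect and reference inhibitor for full effect; nearly all actives have a fitted effect of over 55% in size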
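Step 1: APE1 (0.75 nM) with compound, 15 min RT. Step 2: add 50 nM fluorophore/quencher THF duplex. Step 3: three fluorescence reads 60 s apart (525/598 nm); read 3 minus read 1 = reaction progress.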
GLS inhibitor: inhibitors of human glutaminase (GLS); O94925; GLS enzymatic activity, qHTS titration; Potency, µM (series often up to 45.5 µM), inactives show at the top dose activity change, negative = inhibition, actives largely listed as inhibitors; hit rate 0.21% among 410,000; AID 624170; also: % is scaled to controls: 0 for no effect and ±100 for the full control effect
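Glutamate formation by hKGA was monitored fluorometrically using coupled glutamate oxidase, HRP and Amplex Red. Substrate was added as 1 mM L-glutamine solution; incubation was 30 min at RT after an initial read.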
POLB inh: DNA polymerase beta (human) inhibition. P06746. hit rate 1.3% among 340,000. Pol beta primer extension/strand displacement, fluorescence kinetic. Potency, µM (doses to about 114 µM), for the others: top-dose activity change, negative = inhibition, most hits filed as inhibitors; also: % is scaled to controls: 0 for no effect and ±100 for the full control effect
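10 nM enzyme + cpd, 15 min RT; start with substrate 50 nM final; read 0 min and after 10 min RT. Corrected, normalized data; 4-parameter Hill curve fit.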
Starred values were filed as active, the others as inactive; ? = inconclusive; . = no result given; [ ] = another dose, or the depositor's remark. Calls follow the shape of the dose curve; as a rule, active = well fitted curve in the direction sought with a large enough effect; inconclusive = small, poorly fitted or top-dose-only effect, or another doubt; inactive = no such curve, though single readings can be large; an effect the other way counts as inactive or inconclusive. Potency is read from the fitted curve at half-maximal effect.

SMILES	Pol kappa inh	POLH inh	Pol iota inh	APE1 inh	GLS inhibitor	POLB inh
Cc1ccc(-c2csc(/C(C#N)=C(\O)CN3CCN(C(=O)c4ccco4)CC3)n2)cc1	-17%	22µM*	?	3%	23%	-1%
CNc1n[nH]c(=S)s1	1%	-15%	?	-4%	14µM*	-1%
COCCN(Cc1nc(-c2ccc(-c3ccccc3)cc2)oc1C)C(C)C	-10%	-12%	6%	-5%	6%	39%
C=CCN=c1scc(C)n1/N=C/c1ccc(O)c(O)c1	?	-6%	?	?	?	2.5µM*
Cc1ccc(-n2c(Cc3cccc4ccccc34)n[nH]c2=S)c(C)c1	2%	3%	-8%	4%	10µM*	25%
CN1C(=O)Cc2cc(S(=O)(=O)CCC(=O)Nc3ccc(Cl)c(C(F)(F)F)c3)ccc21	-2%	3%	-8%	.	?	17%
O=C(N/N=C/c1ccc(Sc2ccccn2)o1)c1cc2ccccc2cc1O	28µM*	18µM*	20µM*	-3%	22%	18µM*
CCCCCCCCCCCCCCCC(=O)OC[C@H](O)[C@H]1OC(=O)C(O)=C1O	.	.	.	8.9µM*	.	.
O=c1ccsn1Cc1ccccc1	0%	-14%	25µM*	-4%	?	4%
CCN(CC)c1ncnc2sc(C(=O)N3CCN(c4ccc(OC)cc4)CC3)c(C)c12	-29%	-18%	-2%	2%	22%	2%
O=C(O)/C(=C\c1cccc([N+](=O)[O-])c1)c1ccc(S(=O)(=O)N2CCCCC2)s1	-34%	?	?	1%	1%	25µM*
Cc1ccc(C)c(NC(=O)Cc2ccc(S(=O)(=O)N3CCCCC3)s2)c1	-5%	?	9%	-3%	2%	0%
Cc1coc2c(C)c3oc(=O)c(CCC(=O)N[C@@H](C)C(=O)N[C@@H](Cc4ccccc4)C(=O)O)c(C)c3cc12	?	28µM*	-12%	13µM*	?	?
CCOc1ccc(CCNC(=O)CN(C)S(=O)(=O)c2cccs2)cc1OCC	0%	-11%	12%	1%	14%	.
Cc1ccc(/C=C2\SC(=S)N(C3CCS(=O)(=O)C3)C2=O)cc1 (stereo unspecified)	-11%	7%	45%	1%	-18%	31%
O=C(NC1CCCCC1)C(c1ccncc1)N(Cc1ccc2c(c1)OCO2)C(=O)C(F)(F)F (stereo unspecified)	79µM*	9%	35µM*	?	2%	7%
CCC/C=C(\CCC)C(NC(=O)c1ccccc1)c1ccc(C(=O)OC)cc1 (stereo unspecified)	.	.	.	-5%	.	.
Clc1ccc(-c2nnc3sc(-c4ccc(Br)o4)nn23)cc1	-16%	?	89µM*	1%	1%	0%
O=C(O)c1ccccc1Nc1cc(Cl)c2nonc2c1[N+](=O)[O-]	-2%	50µM*	10µM*	7%	-4%	-17%
CC1(C)C(=O)Nc2ccccc2N1C(=O)COC(=O)C12CC3CC(CC(O)(C3)C1)C2	?	14µM*	50µM*	-7%	-11%	20µM*
Cc1ccc(S(=O)(=O)N2CCN(C(=O)c3cc4c(s3)CCCC4)CC2)cc1	-1%	-19%	-8%	2%	0%	.
Cc1ccnc(NS(=O)(=O)c2ccc(NC(=O)Cc3cccs3)cc2)n1	32µM*	2.5µM*	14µM*	?	-21%	20µM*
CC(=O)c1c(C)nc(-c2ccc(Cl)cc2)nc1N	-5%	-12%	50%	-5%	-6%	1%
CCc1ccc(NC(=O)CS(=O)CC(=O)Nc2ccc(-n3cnnn3)c(C)c2)cc1 (stereo unspecified)	-13%	-2%	14%	-28%	8%	25µM*
CN=c1scc(-c2ccco2)n1/N=C/c1ccc(O)c(O)c1	?	?	?	?	-9%	2.8µM*
SMILES	Pol kappa inh	POLH inh	Pol iota inh	APE1 inh	GLS inhibitor	POLB inh
COc1cc(Cl)c(C)cc1NC(=O)c1cc2ccc3cccnc3c2[nH]1	-7%	?	?	.	-11%	40µM*
C=CCn1c(SCC(=O)NCCCC)nc2scc(-c3ccco3)c2c1=O	40µM*	10µM*	20µM*	-8%	-13%	22µM*
Cc1nc2c(ncn2-c2ccccc2)c(=O)n1NC(=O)CN1CCCCC1	11%	-24%	33%	1%	-8%	-10%
Cc1cc2c(NC(=O)Nc3ccccc3)cccc2nn1	2%	-10%	133%	?	-1%	-2%
Cc1ccccc1C(=O)NNc1ncnc2c1cnn2C	8%	-17%	73%	9%	2%	13%
COc1ccc(C(=O)Nc2cccc(NC(=O)c3ccc(OC)c(OC)c3)n2)cc1OC	-16%	-20%	?	-13%	-6%	22µM*
COc1cccc(COc2nc3c(c(=O)n(C)c(=O)n3C)n2C)c1	-5%	-1%	16%	1%	-1%	2%
O=C(CCNC(=O)Cn1ccc2ccccc2c1=O)NCc1ccccn1	-13%	-4%	8%	2%	-5%	69%
Cc1ccccc1Nc1nc(N)nc(CSc2nc3ccccc3c(=O)n2CCCO)n1	0%	-10%	22%	1%	-5%	12%
C[C@]12CCC(O)CC1=CCC1C2CC[C@]2(C)/C(=N\NC(N)=S)CCC12 (stereo partly specified)	14%	-7%	12%	-9%	-4%	63%
CCOC(=O)C1CCCN(C(=O)c2cc(-c3ccncc3)nc3ccccc23)C1 (stereo unspecified)	1%	-23%	32%	1%	-1%	.
C=CCn1c(SCC(=O)Nc2nnc(C)s2)nnc1C1CC1	-33%	?	?	-33%	0%	25µM*
Oc1ccc(Nc2nc(N3CCCC3)c3ccccc3n2)cc1	?	-4%	?	-8%	39%	45µM*
CCc1ccc2c(c1)cc(CN(C(=S)Nc1cccc(C)c1)C1CC1)c1nnnn12	-14%	2%	100µM*	1%	9%	2%
COc1ccccc1CNS(=O)(=O)c1ccc2[nH]cc(C(=O)O)c(=O)c2c1	79µM*	3.2µM*	?	?	?	28µM*
COC(=O)c1cc2oc(C)cc2n1Cc1ccc(Br)cc1F	2%	2%	-3%	.	-2%	26%
COc1cccc2sc(N3CCN(C(=O)CS(=O)(=O)c4ccc(Cl)cc4)CC3)nc12	-11%[60.1 µM]	-3%	17%	.	-7%	-13%
CCCCN1CC(O)=C(c2nc3ccccc3[nH]2)C1=N	-5%	-11%	52%	-3%	5%	16%
CS(=O)(=O)N1CCCC(C(=O)NCCc2ccccc2)C1 (stereo unspecified)	-5%	-4%	?	-1%	1%	42%
COc1ccccc1Nc1nc(-c2sc(N)nc2C)cs1	-2%	-11%	31%	21%	15%	9%
Cc1cc(S(=O)(=O)N2CCC3(CC2)OCCN3S(=O)(=O)c2cccs2)ccc1F	1%	-24%	19%	3%	-7%	.
N#CC(=Cc1ccc(O)c(O)c1)C(=O)NCc1ccccc1	-29%	.	71µM*	.	.	.
